Bioassay records (PubChem BioAssay)
miR-122 inh: activators of miR-122 sensor in Huh7 cells; AID 623901; Huh7 psiCHECK-miR122 Renilla luciferase sensor, 48 h; 0.14% of 340,000 active; activation, % at 12.5 µM;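 active = mean activation of 30% or more, with every replicate also reaching 30%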;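 note: higher luciferase signal means stronger suppression of miR-122 activity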
Large screens that a line does not name were inactive. The full list was thinned out, with hits kept by preference.

CC(C)CC#Cc1ccc2c(c1)O[C@@H](CN(C)C(=O)NC1CCCC1)[C@H](C)CN([C@H](C)CO)S2(=O)=O	none
CN1C(=O)c2cc(NC(=O)Cc3ccccc3)ccc2OC[C@@H]2O[C@H](CC(=O)NCc3ccc(Cl)cc3)CC[C@@H]21	none
C[C@H](CO)N1C[C@H](C)[C@H](CN(C)Cc2ccc(C(=O)Nc3ccccc3N)cc2)Oc2ccc(NC(=O)C3CC3)cc2CC1=O	none
CC(C)NC(=O)N(C)C[C@@H]1Oc2ncc(C3=CCCCC3)cc2C(=O)N([C@@H](C)CO)C[C@H]1C	none
C[C@H]1CN([C@@H](C)CO)C(=O)c2cc(C#Cc3cccc(F)c3)cnc2O[C@H]1CN(C)C(=O)C1CC1	none
C[C@H](CO)N1C[C@H](C)[C@H](CN(C)C(=O)c2cnccn2)Oc2ncc(C#Cc3ccccn3)cc2C1=O	none
C[C@@H]1CN([C@@H](C)CO)C(=O)c2cc(/C=C/c3ccccc3)cnc2O[C@@H]1CN(C)C(=O)c1cccnc1	none
C[C@H](CO)N1C[C@H](C)[C@H](CN(C)C(=O)Cc2cccnc2)Oc2ncc(-c3ccncc3)cc2C1=O	none
COc1ccc(S(=O)(=O)N(C)C[C@H]2Oc3ccc(NC(=O)Nc4ccc(C(F)(F)F)cc4)cc3C(=O)N([C@@H](C)CO)C[C@H]2C)cc1	none
C[C@H](CO)N1C[C@H](C)[C@@H](CN(C)CC2CCOCC2)Oc2ncc(C#CCC3CCCC3)cc2C1=O	none
C[C@@H]1CN([C@@H](C)CO)S(=O)(=O)c2ccc(-c3ccc(C(=O)N(C)C)cc3)cc2O[C@H]1CN(C)C(=O)C1CCOCC1	none
C[C@H](CO)N1C[C@H](C)[C@@H](CN(C)Cc2ccncc2)Oc2ncc(C#Cc3cccnc3)cc2C1=O	none
COCC#Cc1ccc2c(c1)O[C@H](CN(C)Cc1cncnc1)[C@@H](C)CN([C@H](C)CO)S2(=O)=O	none
COc1ccc(NC(=O)N(C)C[C@@H]2Oc3ncc(C4=CCCC4)cc3C(=O)N([C@H](C)CO)C[C@@H]2C)cc1	none
O=C(Nc1ncc(Cc2cccc(C(F)(F)F)c2)s1)c1ccc(-c2cccc([N+](=O)[O-])c2)o1	miR-122 inh 31.7
COc1ccc(S(=O)(=O)N(C)C[C@@H]2Oc3cc(-c4ccccc4OC)ccc3S(=O)(=O)N([C@H](C)CO)C[C@H]2C)cc1	none
Cc1ccc(S(=O)(=O)N(C)C[C@@H]2Oc3ccc(NC(=O)Nc4ccc(C(F)(F)F)cc4)cc3CC(=O)N([C@H](C)CO)C[C@@H]2C)cc1	none
Cc1cc2[nH]c3c4ccccc4nc(C)c3c2cc1C	miR-122 inh 72.2
Cc1ccccc1NC(=O)Nc1ccc2c(c1)C(=O)N(C)[C@@H]1CC[C@H](CC(=O)NCC3CC3)O[C@@H]1CO2	miR-122 inh 47
CC(=O)N1[C@H](CNC(=O)C2CC2)[C@@H](c2ccc(-c3ccccc3)cc2)[C@@H]1CO	none
C[C@@H]1CN([C@@H](C)CO)C(=O)c2cc(C#Cc3ccccn3)cnc2O[C@H]1CN(C)Cc1cncnc1	none
CO[C@H]1CN(C)C(=O)c2ccc(NC(=O)c3ccccc3)cc2OC[C@H](C)N(C)C[C@@H]1C	none
COc1cnc(-c2ccccn2)nc1Sc1ccccc1Cl	miR-122 inh 39.3
C[C@@H]1CCCCO[C@@H](CN(C)CC2CCCCC2)[C@@H](C)CN([C@H](C)CO)C(=O)c2cc(NC(=O)CCC(F)(F)F)ccc2O1	none
N#C/C(=C\c1ccc(N2CCOCC2)o1)C(=O)NCC1CCCO1 (stereo not drawn)	miR-122 inh 36
CCCNC(=O)Nc1ccc2c(c1)OC[C@H](C)N(C)C[C@@H](C)[C@@H](OC)CN(C)C2=O	none
C[C@H]1CN([C@@H](C)CO)C(=O)c2cc(C#CC(C)(C)O)cnc2O[C@H]1CN(C)Cc1cncnc1	none
C[C@H](CO)N1C[C@H](C)[C@@H](CN(C)C)Oc2ncc(C#CC3CC3)cc2C1=O	none
C[C@@H]1CN([C@@H](C)CO)C(=O)c2cc(-c3cncnc3)cnc2O[C@H]1CN(C)Cc1ccc(F)cc1	none
CCC(=O)N1C[C@@H](C)[C@H](OC)CN(C)C(=O)c2ccc(NS(C)(=O)=O)cc2OC[C@H]1C	none
COc1cccc(S(=O)(=O)N(C)C[C@H]2Oc3ncc(C#CCC(C)C)cc3C(=O)N([C@@H](C)CO)C[C@@H]2C)c1	none
COCC(=O)N(C)C[C@H]1Oc2cc(C#CC(C)C)ccc2S(=O)(=O)N([C@H](C)CO)C[C@H]1C	none
C[C@@H]1CN([C@@H](C)CO)C(=O)c2cc(/C=C/c3ccccc3)cnc2O[C@H]1CN(C)C(=O)c1ccncc1	none
COc1cccc(NC(=O)N(C)C[C@H]2Oc3ncc(C#Cc4cccnc4)cc3C(=O)N([C@H](C)CO)C[C@@H]2C)c1	none
C[C@H]1CN([C@@H](C)CO)C(=O)c2cc(-c3ccc(F)cc3)cnc2O[C@@H]1CN(C)Cc1ccccn1	none
C[C@H](CO)N1C[C@H](C)[C@H](CN(C)C(=O)NC2CCCCC2)Oc2ncc(-c3cccc(C(F)(F)F)c3)cc2C1=O	miR-122 inh 33
CCCCOc1ccc(S(=O)(=O)Nc2ccc(NC(C)=O)cc2)cc1	none
C[C@@H]1CN([C@H](C)CO)C(=O)c2cc(C3=CCCCC3)cnc2O[C@@H]1CN(C)C(=O)c1ccc(F)cc1	none
